The text below walks through data of PubChem BioAssay (NCATS).

Inconclusive results are not listed. Calls of active or inactive are those of the source. Unless noted, calls come from the whole dose curve; as a rule, active = well fitted curve in the direction sought with a large enough effect; inconclusive = small, poorly fitted or top-dose-only effect, or another doubt; inactive = no such curve, though single readings can be large; an effect the other way counts as inactive or inconclusive.

Test [1] in a line: P-glycoprotein substrates identified in KB-8-5-11 adenocarcinoma cell line, qHTS therapeutic library screen (AID 1346987). Note: % is set by controls: 0 for no effect and ±100 for the full control effect; nearly all actives have a fitted effect of over 65% in size. Summed up:
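In this qHTS, P-gp-rich KB-8-5-11 cells received library compounds across a concentration range. Viability was quantified by luminescence after 72 h at 37 degree C.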
(In general: qHTS replaces the single test concentration by a dilution series.)

Test [2] relates to Zika virus NS2B-NS3 protease (unlinked complex). Description: Primary screen GU Rhodamine qHTS for Zika virus inhibitors: Unlinked NS2B-NS3 protease assay (AID 1347159). Note: % is set by controls: 0 for no effect and ±100 for the full control effect; nearly all actives have a fitted effect of over 60% in size. Summed up:
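Enzyme 25 nM in Tris-HCl pH 8.0 + 0.01% Tween 20; compounds up to 114 microM, 15 min RT dark; + Rhod110 substrate 1.5 microM; read t0 and 15 min; delta fluorescence → % inhibition → 4-parameter Hill fit.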

In test [3] the test system is Zika virus NS2B-NS3 protease (linked construct). Description: Primary screen NINDS Rhodamine qHTS for Zika virus inhibitors (AID 1347160). Note: % is set by controls: 0 for no effect and ±100 for the full control effect; nearly all actives have a fitted effect of over 55% in size. The procedure, abridged:
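Enzyme (25 nM, linked NS2B-NS3) was preincubated 15 min with compound in 10 mM Tris-HCl pH 8.0, 0.01% Tween 20. Rhodamine110 substrate (1.5 microM) was then added and fluorescence read at start and after 15 min.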

Test [4] has as its target Calcium and integrin-binding protein 1 (Homo sapiens) (UniProt Q99828). Description: Primary qHTS for Identification of Calcium Integrin Binding Protein 1 (CIB1) Competitor (AID 1508620).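 Note: GST tagged CIB1 binding a fluorescein labelled alphaIIb integrin peptide tracer; top concentration of the series differs between compounds; % is set by controls: 0 for no effect and ±100 for the full control effect.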 Summed up:
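CIB1-GST (1 uM final) and compound incubated 15 min at room temperature before adding FITC-alphaIIb peptide tracer (100 nM final). Competition for binding read by fluorescence polarization (ex 480, em 540) after another 15 min at room temperature.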

Test [5] deals with Cytochrome P450 2D6 (Homo sapiens) (UniProt P10635). Nature of the test: Cytochrome P450 family 2 subfamily D member 6 (CYP2D6) small molecule antagonists: luciferase biochemical (cell-free) qHTS assay (AID 1645840; active = well fitted curve in the direction sought with a large enough effect in the repeat runs; an effect the other way counts as inactive or inconclusive; note: potency is the fitted concentration of half-maximal effect; nearly all actives have a fitted effect of over 55% in size). The procedure, abridged: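 P450-Glo CYP2D6 system: proluciferin substrate converted by enzyme to luciferin, read by luminescence proportional to activity. Enzyme-substrate mix with compound 10 min at room temperature, then NADPH regeneration 1 h before detection reagent.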
Chain of Cytochrome P450 2D6 (Homo sapiens) (P10635 whole entry, looked up): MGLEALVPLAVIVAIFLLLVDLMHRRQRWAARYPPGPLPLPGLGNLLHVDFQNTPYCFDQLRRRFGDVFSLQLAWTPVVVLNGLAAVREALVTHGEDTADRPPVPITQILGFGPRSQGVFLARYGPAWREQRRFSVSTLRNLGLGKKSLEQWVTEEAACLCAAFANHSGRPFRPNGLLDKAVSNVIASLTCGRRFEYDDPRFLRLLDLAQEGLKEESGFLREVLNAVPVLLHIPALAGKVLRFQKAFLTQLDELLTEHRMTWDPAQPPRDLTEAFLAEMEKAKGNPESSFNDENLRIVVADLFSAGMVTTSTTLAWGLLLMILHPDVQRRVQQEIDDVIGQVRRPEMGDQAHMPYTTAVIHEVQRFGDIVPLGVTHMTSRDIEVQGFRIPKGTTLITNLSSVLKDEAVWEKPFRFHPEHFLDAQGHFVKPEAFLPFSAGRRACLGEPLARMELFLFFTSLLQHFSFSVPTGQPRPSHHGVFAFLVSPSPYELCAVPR

Test [6] has as its target Cytochrome P450 2C9 (Homo sapiens) (UniProt P11712). Description: Cytochrome P450 family 2 subfamily C member 9 (CYP2C9) small molecule antagonists: luciferase biochemical (cell-free) qHTS assay (AID 1645842; active = well fitted curve in the direction sought with a large enough effect in the repeat runs; an effect the other way counts as inactive or inconclusive; note: potency is the fitted concentration of half-maximal effect; nearly all actives have a fitted effect of over 55% in size). The procedure, abridged: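 P450-Glo CYP2C9 system: proluciferin substrate with enzyme in mix containing 0.4% BSA, 10 min at room temperature, then NADPH regeneration solution added and incubated 1 h at 37C. Detection reagent stopped reaction; luminescence read after 20 min as RLU.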

Test [7] has as its target Catechol O-methyltransferase (Homo sapiens) (UniProt P21964). Nature of the test: Confirmatory Screen for Target Class Profiling of Small Molecule Inhibitors of Methyltransferases (AID 1745852). For activity change, negative = inhibition: % is set by controls: 0 for no effect and ±100 for the full control effect. Particulars: MTase-Glo luminescence, SAH detection, recombinant enzyme; measured here: COMT max response; stronger effect = lower value.
Test [8] deals with Guanidinoacetate N-methyltransferase (Homo sapiens) (UniProt Q14353). The test is described as above. The following applies: activity change, negative = inhibition: at 57.3 µM (top of the series) unless noted.
Test [9] has as its target Nicotinamide N-methyltransferase (Homo sapiens) (UniProt P40261). The description is as above. Particulars: MTase-Glo luminescence, SAH detection, recombinant enzyme; measured here: NNMT max response; stronger effect = lower value.
The target of test [10] is Phenylethanolamine N-methyltransferase (Homo sapiens) (UniProt P11086). The description is as above. The following applies: MTase-Glo luminescence, SAH detection, recombinant enzyme; measured here: PNMT max response; stronger effect = lower value.
Chain of Phenylethanolamine N-methyltransferase (Homo sapiens) (P11086 whole entry, looked up): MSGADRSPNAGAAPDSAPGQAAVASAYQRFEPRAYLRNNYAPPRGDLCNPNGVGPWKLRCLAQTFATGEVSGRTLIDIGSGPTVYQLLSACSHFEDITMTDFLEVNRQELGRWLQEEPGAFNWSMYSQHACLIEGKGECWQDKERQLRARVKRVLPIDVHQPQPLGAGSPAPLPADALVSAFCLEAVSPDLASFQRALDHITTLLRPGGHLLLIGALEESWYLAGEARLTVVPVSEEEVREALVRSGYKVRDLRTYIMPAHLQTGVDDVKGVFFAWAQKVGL
For test [11], the target named is Glutathione peroxidase 1 (Homo sapiens) (UniProt P07203). Description: Primary qHTS Assay for Inhibitors of Recombinant Selenoprotein Glutathione Peroxidase 1 (GPX1) (AID 1845191). Note: nearly all actives have a fitted effect of over 65% in size. Summed up: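 NADPH consumption tracked by fluorescence at 340/450 nm between t=0 and t=15 min, room temperature. Final mix: 10 nM GPX1, 100 nM glutathione reductase, 1 mM GSH, 0.5 mM NADPH, 0.5 mM cumene hydroperoxide, 0.01% BSA; 30 min compound–enzyme preincubation.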
Chain of Glutathione peroxidase 1 (Homo sapiens) (P07203 whole entry, looked up): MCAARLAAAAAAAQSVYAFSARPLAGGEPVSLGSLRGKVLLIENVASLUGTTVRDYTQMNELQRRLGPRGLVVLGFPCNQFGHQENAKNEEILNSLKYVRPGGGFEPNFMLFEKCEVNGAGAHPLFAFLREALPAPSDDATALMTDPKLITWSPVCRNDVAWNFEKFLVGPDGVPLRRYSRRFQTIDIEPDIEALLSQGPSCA

Test [12] deals with Phospholipid hydroperoxide glutathione peroxidase GPX4 (Homo sapiens) (UniProt P36969). Nature of the test: Primary qHTS Assay for Inhibitors of Recombinant Selenoprotein Glutathione Peroxidase 4 (GPX4) (AID 1845192). Note: nearly all actives have a fitted effect of over 65% in size. The procedure, abridged: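 NADPH consumption followed by fluorescence at 340/450 nm, t=0 and after 15 min at room temperature. Reaction started with cumene hydroperoxide (0.5 mM final) after 30 min compound–GPX4 preincubation; final 200 nM GPX4, 100 nM GR, 1 mM GSH, 0.5 mM NADPH.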
Chain of Phospholipid hydroperoxide glutathione peroxidase GPX4 (Homo sapiens) (P36969 whole entry, looked up): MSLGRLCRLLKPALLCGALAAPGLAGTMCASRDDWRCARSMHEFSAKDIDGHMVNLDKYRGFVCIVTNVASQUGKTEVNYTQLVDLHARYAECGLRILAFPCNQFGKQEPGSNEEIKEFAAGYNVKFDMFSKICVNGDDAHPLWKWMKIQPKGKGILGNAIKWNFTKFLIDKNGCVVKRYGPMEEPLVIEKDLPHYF

Test [13] has as its target Luciferin 4-monooxygenase (Photinus pyralis) (UniProt P08659). Nature of the test: Primary firefly luciferase (FLuc) qHTS assay for identification of artifact compounds. (AID 1845220). Note: nearly all actives have a fitted effect of over 60% in size. The following applies: outcome: dose series up to 54.1 µM unless noted. The procedure, abridged: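 FLuc 10 nM; luciferin 10 uM; ATP 10 uM; Tris-acetate pH 7.6, Mg-acetate 10 mM; 15 min RT preincubation; 5 min reaction; luminescence.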

In test [14] the test system is Nanoluciferase (engineered Oplophorus gracilirostris luciferase). Nature of the test: Primary Nanoluciferase (NLuc) qHTS assay for identification of artifact compounds. (AID 1845222).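 Note: NLuc secreted into diluted conditioned medium of S16 cells; 0% = DMSO and -100% = no enzyme.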 The procedure, abridged:
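NLuc from S16 cell medium (1:55) plus test compounds, 15 min, room temperature. Luminescence after Nano-Glo (1:100) addition, 5 min.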

The nature of test [15]: Primary redox qHTS assay for identification of artifact compounds. (AID 1845223).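 Note: 0% = DMSO and 100% = reference compound.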 The procedure, abridged:
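Redox-cycling detection via DTT (250 uM final) oxidation coupled to Amplex Red (25 uM)/HRP (250 mU/mL) in HBSS. 15 min preincubation plus 30 min after DTT, room temperature. Ex/Em 525/598 nm; 4-parameter Hill fit against DMSO and 10 uM DA3003.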

In a further test the test system is KB-3-1. Nature of the test: Cytotoxic Profiling of Annotated Libraries Using Quantitative High-Throughput Screening (AID 1296008). Note: % is set by controls: 0 for no effect and ±100 for the full control effect; nearly all actives have a fitted effect of over 60% in size. The following applies: Five cell lines viability, CellTiter-Glo ATP luminescence, 48-72 h; max response: stronger effect = lower value. The procedure, abridged:
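Cytotoxicity was measured as CellTiter-Glo ATP luminescence, read after 10 min at room temperature. Compound treatment of the cells lasted 48 or 72 hr at 37 degrees Celsius in a qHTS format.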

Another test concerns CAOV3. Nature of the test: Primary qHTS to identify gynecologic anti-cancer compounds using libraries of approved drugs and bioactive compounds (AID 1345084). Note: % is set by controls: 0 for no effect and ±100 for the full control effect; nearly all actives have a fitted effect of over 55% in size. Particulars: Gynecologic cancer cell panel viability, ATPlite luminescence, 48 h; series mostly up to 57.5 µM. Summed up: (§1)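 Cells, 1,000 per well, were allowed to settle for 16 h at 37 C before compound addition. Five concentrations were tested for 48 h, and viability was read by ATPlite luminescence after 15 min at room temperature.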

The next test relates to CASKI. The description is as above. Particulars: Gynecologic cancer cell panel viability, ATPlite luminescence, 48 h; series mostly up to 57.5 µM. Summed up:
as §1
A general note: In ATP-based viability assays light output follows the ATP content of the culture.

The subject of a further test is Es-2. Described as above. Particulars: Gynecologic cancer cell panel viability, ATPlite luminescence, 48 h; series mostly up to 57.5 µM. The procedure, abridged:
as §1

The next test has as its system HeLa. The description is as above. The following applies: Gynecologic cancer cell panel viability, ATPlite luminescence, 48 h; series mostly up to 57.5 µM. The procedure, abridged:
as §1

For the next test, the system named is Hek293T. The description is as above. Particulars: Gynecologic cancer cell panel viability, ATPlite luminescence, 48 h, control line for the selectivity index; series mostly up to 57.5 µM. Summed up: as §1
Another test deals with JEG-3. The description is as above. Particulars: Gynecologic cancer cell panel viability, ATPlite luminescence, 48 h; series mostly up to 57.5 µM. The procedure, abridged:
as §1

The test system of the next test is OV90. The description is as above. The following applies: Gynecologic cancer cell panel viability, ATPlite luminescence, 48 h; series mostly up to 57.5 µM. The procedure, abridged: as §1
The next test relates to PA-1. Described as above. Particulars: Gynecologic cancer cell panel viability, ATPlite luminescence, 48 h; series mostly up to 57.5 µM. The procedure, abridged: as §1
The next test has as its system SKOV3. The description is as above. The following applies: Gynecologic cancer cell panel viability, ATPlite luminescence, 48 h; series mostly up to 57.5 µM. The procedure, abridged:
as §1

For a further test, the system named is Tov112D. Described as above. Particulars: Gynecologic cancer cell panel viability, ATPlite luminescence, 48 h; series mostly up to 57.5 µM. Summed up:
as §1

In test [16] the target is Luciferin 4-monooxygenase (Photinus pyralis) (UniProt P08659). Description: Biochemical firefly luciferase enzyme assay for NPC (AID 624030).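 Note: purified P. pyralis luciferase at 10 nM with luciferin and ATP substrate; 0% = DMSO and -100% = full luciferase inhibition by PTC124 control; nearly all actives have a fitted effect of over 70% in size.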 The procedure, abridged:
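Direct inhibition of firefly luciferase enzyme (10 nM final, 50 mM Tris Acetate) assessed by luminescence within 5 minutes. Percent activity scaled between DMSO and PTC124 positive control, with concentration-effect curves classified by fit quality and response.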

The nature of test [17]: qHTS Assay for Identifying Gametocytocidal Compounds (AID 743244).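 Note: % is set by controls: 0 for no effect and ±100 for the full control effect; actives lower the fluorescent signal which means gametocytes are killed.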 Particulars: P. falciparum 3D7 stage III-V gametocytes, alamarBlue, 72 h; max response: stronger effect = lower value. The procedure, abridged: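 P. falciparum 3D7 stage III–V gametocytes (20,000 cells/well) were exposed to compounds for 72 h at 37 °C, 5% CO2. AlamarBlue was then added for 24 h; decreased resorufin fluorescence (Ex 525/Em 598 nm) indicated loss of viability.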

The subject of another test is astro. Nature of the test: Drug repurposing screens with cells derived from glioblastoma tumor samples (AID 1345199). Note: % is set by controls: 0 for no effect and ±100 for the full control effect; nearly all actives have a fitted effect of over 40% in size. The following applies: viability, ATP luminescence, 48 h; series mostly up to 45.9 µM. The procedure, abridged: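 Primary testing used CD133+ neurospheres from four GBM patients, seven concentrations, 48 h exposure and ATP-based viability; confirmation added three slower-growing patient lines.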

The target of another test is Furin (Homo sapiens) (UniProt P09958). Nature of the test: Furin counterscreen qHTS for Zika virus inhibitors (AID 1347149).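 Note: purified recombinant full-length human furin enzyme at 5 nM; fluorescence gain from furin cutting a BOC-RVRR-AMC peptide substrate over 15 min; top concentration of the series differs between compounds; plate controls were no-inhibitor control for no effect and no-enzyme control for full effect; nearly all actives have a fitted effect of over 70% in size.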 Summed up:
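Counterscreen measures cleavage of 2 microM BOC-RVRR-AMC, below its ~15 microM Km, by 5 nM full-length human furin at pH 7.0 after a 15-min compound preincubation. Inhibition derives from the 15-min fluorescence increase at 37C.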
For orientation: A counterscreen serves to expose hits that act by an unwanted route or on another target.

Test [18] deals with Zika virus NS2B-NS3 protease (unlinked). Nature of the test: Optimization of GU AMC qHTS for Zika virus inhibitors: Unlinked NS2B-NS3 protease assay (AID 1347151).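 Note: 0% = no-inhibitor control and -100% = no-enzyme control; nearly all actives have a fitted effect of over 80% in size.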 Summed up: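 Noncovalent complex of NS2B hydrophilic domain and NS3 protease domain, 25 nM final, in 10 mM Tris-HCl pH 8.0, 0.01% Tween 20. AMC fluorescence change over 15 min at room temperature was fitted to a 4-parameter Hill equation.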

Test [19] can be described thus: Vero cells viability qHTS for Zika virus inhibitors (AID 1347167). Note: % is set by controls: 0 for no effect and ±100 for the full control effect. The procedure, abridged: (§2)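 Luminescent ATP readout (CellTiter Glo) after 30 min at 37 degrees C gives viability; cells in DMEM + 4% FBS were treated 24 to 48 hours with compound, following overnight attachment.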
Test [20] is described as follows: HepG2 cells viability qHTS for Zika virus inhibitors (AID 1347168). Note: % is set by controls: 0 for no effect and ±100 for the full control effect. The procedure, abridged:
as §2

A short description of test [21]: Primary qHTS for Huh7 cytotoxicity: counterscreen for inhibitors of MERS-S pseudotyped particle cell entry (AID 1479147; calls by dose curve). The following applies: outcome: dose series up to 57.1 µM unless noted.
A short description of test [22]: Primary qHTS for Vero E6 cytotoxicity: counterscreen for inhibitors of SARS-S pseudo-typed particle cell entry (AID 1479150; calls by dose curve). The following applies: outcome: dose series up to 57.1 µM unless noted.
A short description of test [23]: Cytotoxicity counterscreen for inhibitors of SARS-CoV-2 cell entry (AID 1645845; calls by dose curve; note: nearly all actives have a fitted effect of over 50% in size). The procedure, abridged: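 ATP-content luminescence (ATPLite 1step, 15 min RT) read after 48 h compound exposure of Expi293F cells stably expressing human ACE2; normalized to cells-only wells and media-only wells.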

Chain of Luciferin 4-monooxygenase (Photinus pyralis) (P08659 whole entry, looked up): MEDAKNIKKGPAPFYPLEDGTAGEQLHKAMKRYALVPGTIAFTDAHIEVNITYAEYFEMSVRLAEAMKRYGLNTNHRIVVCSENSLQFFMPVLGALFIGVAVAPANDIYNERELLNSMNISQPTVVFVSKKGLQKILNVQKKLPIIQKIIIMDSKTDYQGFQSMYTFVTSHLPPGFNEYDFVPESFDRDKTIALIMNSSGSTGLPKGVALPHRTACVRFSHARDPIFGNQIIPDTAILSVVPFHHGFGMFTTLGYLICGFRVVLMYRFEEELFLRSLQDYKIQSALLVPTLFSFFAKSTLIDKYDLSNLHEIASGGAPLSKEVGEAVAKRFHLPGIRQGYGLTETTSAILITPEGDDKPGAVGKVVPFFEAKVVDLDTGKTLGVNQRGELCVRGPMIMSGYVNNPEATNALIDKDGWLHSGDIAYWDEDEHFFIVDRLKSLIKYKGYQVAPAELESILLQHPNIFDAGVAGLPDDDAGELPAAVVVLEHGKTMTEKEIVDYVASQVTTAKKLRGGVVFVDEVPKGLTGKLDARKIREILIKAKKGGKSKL
Chain of Calcium and integrin-binding protein 1 (Homo sapiens) (Q99828 whole entry, looked up): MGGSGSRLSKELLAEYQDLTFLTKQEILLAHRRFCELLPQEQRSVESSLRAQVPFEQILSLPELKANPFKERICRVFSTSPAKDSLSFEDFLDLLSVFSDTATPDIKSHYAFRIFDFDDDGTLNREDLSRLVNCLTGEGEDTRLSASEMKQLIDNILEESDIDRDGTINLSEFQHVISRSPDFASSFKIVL
Chain of Nicotinamide N-methyltransferase (Homo sapiens) (P40261 whole entry, looked up): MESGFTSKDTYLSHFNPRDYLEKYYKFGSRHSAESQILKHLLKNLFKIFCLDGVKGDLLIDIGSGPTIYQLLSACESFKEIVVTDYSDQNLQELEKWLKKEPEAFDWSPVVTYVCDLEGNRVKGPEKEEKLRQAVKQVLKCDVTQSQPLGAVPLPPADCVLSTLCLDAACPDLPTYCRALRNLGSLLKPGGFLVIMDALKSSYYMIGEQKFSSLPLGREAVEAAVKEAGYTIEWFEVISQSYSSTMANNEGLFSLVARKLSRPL
Chain of Furin (Homo sapiens) (P09958 whole entry, looked up): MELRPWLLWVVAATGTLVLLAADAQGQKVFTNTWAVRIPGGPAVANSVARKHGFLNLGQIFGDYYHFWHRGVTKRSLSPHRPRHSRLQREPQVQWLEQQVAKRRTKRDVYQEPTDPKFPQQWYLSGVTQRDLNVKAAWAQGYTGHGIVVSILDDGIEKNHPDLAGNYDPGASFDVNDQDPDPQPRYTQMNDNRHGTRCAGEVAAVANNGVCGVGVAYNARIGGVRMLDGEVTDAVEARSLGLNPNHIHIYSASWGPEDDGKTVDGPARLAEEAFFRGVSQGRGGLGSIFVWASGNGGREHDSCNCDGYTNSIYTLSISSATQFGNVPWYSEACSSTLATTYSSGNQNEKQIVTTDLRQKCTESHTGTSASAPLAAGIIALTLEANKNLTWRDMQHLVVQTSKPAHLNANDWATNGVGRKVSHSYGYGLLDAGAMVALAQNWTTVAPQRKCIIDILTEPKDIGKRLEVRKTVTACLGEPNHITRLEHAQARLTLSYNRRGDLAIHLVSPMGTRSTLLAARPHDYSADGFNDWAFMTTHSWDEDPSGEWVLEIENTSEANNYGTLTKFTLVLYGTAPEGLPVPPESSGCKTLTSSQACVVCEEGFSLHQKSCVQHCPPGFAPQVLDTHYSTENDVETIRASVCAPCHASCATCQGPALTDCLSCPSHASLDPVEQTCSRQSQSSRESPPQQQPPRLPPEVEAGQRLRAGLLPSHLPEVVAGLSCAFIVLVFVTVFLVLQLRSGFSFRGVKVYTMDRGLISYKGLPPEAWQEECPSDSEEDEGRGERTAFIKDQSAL
Chain of Catechol O-methyltransferase (Homo sapiens) (P21964 whole entry, looked up): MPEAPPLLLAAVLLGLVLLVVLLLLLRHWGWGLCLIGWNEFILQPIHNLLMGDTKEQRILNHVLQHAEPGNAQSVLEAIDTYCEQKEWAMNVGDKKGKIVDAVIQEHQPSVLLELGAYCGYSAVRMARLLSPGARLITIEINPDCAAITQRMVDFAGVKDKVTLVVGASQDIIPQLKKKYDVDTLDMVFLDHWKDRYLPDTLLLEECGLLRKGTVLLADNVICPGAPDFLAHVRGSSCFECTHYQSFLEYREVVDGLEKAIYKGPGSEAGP
Chain of Cytochrome P450 2C9 (Homo sapiens) (P11712 whole entry, looked up): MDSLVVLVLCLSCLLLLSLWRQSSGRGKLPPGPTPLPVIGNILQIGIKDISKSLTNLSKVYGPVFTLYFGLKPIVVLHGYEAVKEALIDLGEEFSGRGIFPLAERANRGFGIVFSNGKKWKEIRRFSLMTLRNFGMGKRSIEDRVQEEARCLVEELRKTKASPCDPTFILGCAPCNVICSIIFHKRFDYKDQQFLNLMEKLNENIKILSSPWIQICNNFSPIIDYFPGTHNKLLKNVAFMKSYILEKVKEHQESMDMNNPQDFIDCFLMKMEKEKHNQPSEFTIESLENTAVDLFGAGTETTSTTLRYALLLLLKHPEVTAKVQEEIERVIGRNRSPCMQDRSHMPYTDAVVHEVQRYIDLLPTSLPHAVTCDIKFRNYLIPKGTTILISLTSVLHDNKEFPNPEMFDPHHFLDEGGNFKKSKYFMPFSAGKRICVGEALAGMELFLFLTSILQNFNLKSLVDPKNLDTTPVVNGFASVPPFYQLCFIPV

For the compound `N#Cc1ccc(N2CCN(C(=O)COc3ccc4[nH]cc(CCN)c4c3)CC2)cc1`, the Potency entry in test [1], in test [2], in [3], in test [4], in test [11] and in test [12] was “inactive” in each case. Moreover, the Potency entry (in test [14]; in [15]; in the test with CAOV3; in the test on CASKI; with Es-2; in the test on HeLa) was “inactive” throughout. For the same compound, the Potency entry in the test with Hek293T, in the test with JEG-3, in the test with OV90, with PA-1, in the test on SKOV3 and with Tov112D was “inactive” in each case. For the same compound, the results for the Potency in test [5] and in [6] were 19 µM (active) and 1.69 µM (active), respectively. Further, the activity in test [7] is -2.1%; in [9], 2.26%; in test [10], 2.22%. The compound also gave an activity change, negative = inhibition in test [8] of 0.371%. Moreover, the outcome in test [13] was “inactive”. Also, in the test with KB-3-1, the max response was -19.2% (inactive).

Turning to `CC(N)Cc1ccc2c(c1)OCO2` (centres undefined), the Potency entry (in test [16]; in test [1]; in the test with astro) was “inactive” in each case. The max response was -8.54% (inactive) in [17] and -15.3% (inactive) in the test on KB-3-1.

As for `Cc1ccc2c(c1)[C@]13CCCC[C@@H]1[C@H](C2)N(C)CC3`, the max response in test [17] is -5.26% (inactive); in the test on KB-3-1, -5.13% (inactive). Besides, the Potency result (in test [1]; in the test with Furin (Homo sapiens); in [19]; in test [20]; in test [23]; in test [11]) was “inactive” in each case. The Potency entry (in test [12]; in the test on astro) was “inactive” throughout. Also, the outcome in test [18], in test [21] and in [22] was “inactive” each time.
